# Test results taken from PubChem BioAssay AID540267 (National Center for Advancing Translational Sciences (NCATS), 2011).
# Among all 340,000 compounds or so, about 530 (0.16%) were called active. About 2% were inconclusive and are not listed. The full list was thinned out, with actives kept by preference. A number with no mark means an inactive call. No stated cut-off is given here; in the data, active means activity change below about -80%; inconclusive means between about -30% and that limit; inactive means weaker than that.
# Experiment: Small Molecules that selectively kill Giardia lamblia: qHTS;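 further: parasites exposed to compound for two days anaerobically before the ATP read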
# Conditions: Giardia lamblia trophozoite viability; at 7.66 µM; hits give low values
# Text: Giardia lamblia is a human pathogen afflicting impoverished nations, and the most common cause of outbreaks of diarrhea in the United States. Giardia has been classified by the CDC as a category B bioterrorism organism. The favored anti giardiasis drugs in the US are metronidazole or tinidazole, compounds that have undesirable side effects. Moreover, increasing resistance to drug regimes and recurrence are a concern. It is thus clear that alternative drug treatments are needed.
# In a collaboration between the University of Maryland, College Park and the NIH Chemical Genomics Center, a bioluminescence Giardia viability assay based on the trophozoites' ATP content was developed. This assay is suitable for high throughput screening, and miniaturized the assay for compound screening in 1536-well plates. The goal of the project is to screen the Molecular Libraries Small Molecule Repository (MLSMR) for compounds that selectively kill Giardia trophozoites.
# NIH Chemical Genomics Center [NCGC]
# NIH Molecular Libraries Probe Centers Network [MLPCN]
# Assay Submitter (PI): Osnat Herzberg, University of Maryland, College Park, MD.
# 1. Dispense 2 ul/well media
# 2. Dispense 23 nl/well compounds
# 3. Dispense 4 ul/well Giardia trophozoites at a concentration of 100 cells/well
# 4. Incubate 48 hrs at 37 deg C anaerobically
# 5. Dispense 4 ul/well ATPLite 1-Step Luminescence assay kit
# 6. Incubate 15-30 min at room temperature
# 7. Read luminescence signal on ViewLux plate reader
# On the % scale 0 is the no-effect control and ±100 the full control effect.
row,Compound,activity change
1,O=C(c1ccc2c(=O)n(Cc3ccco3)c(=S)[nH]c2c1)N1CCCC1,4.07%
2,C=CCOc1ccc(/C=C/C(=O)OCC(=O)NC(C)c2ccc(F)cc2)cc1 (stereo unspecified),-21.6%
3,CN(C)S(=O)(=O)c1cc(C(=O)Nc2ccn(C)n2)c(Cl)cc1Cl,4.66%
4,CC(=NNC(=O)c1ccncc1)c1ccc(Cl)c(Cl)c1,-4.59%
5,Cn1c(-c2ccco2)nc2cc3ccccc3cc21,-82.6% (active)
6,COc1cc(OC)c2c(C)cc(=O)oc2c1C(CCN1CCCCC1)c1ccc(N(C)C)cc1 (stereo unspecified),8.97%
7,COc1ccc2c(c1)CC[C@@H]1[C@@H]2CC[C@]2(C)C(=O)CC[C@@H]12,2.55%
8,COc1cc(OC)c2c(c1C(CCN1CCCCC1)c1ccc(N(C)C)cc1)OC(=O)CC2c1ccc(N(C)C)cc1 (stereo unspecified),7.67%
9,NC(CSC1(c2ccccc2)c2ccccc2-c2ccccc21)C(=O)O (stereo unspecified),-0.132%
10,O=[N+]([O-])c1ccccc1Nc1ccc(O)cc1,-6.38%
11,O=C(O)C1CCC(CNS(=O)(=O)c2ccc(Br)cc2)CC1 (stereo unspecified),18.6%
12,COc1ccc(C(CCN2CCOCC2)c2c(OC)cc(OC)c3c2OC(=O)CC3c2ccc(OC)cc2)cc1 (stereo unspecified),12.9%
13,COc1ccc(C(=O)Nc2cccc(NC(=O)c3ccc(OC)cc3OC)n2)c(OC)c1,-19%
14,Cc1ccc(-c2nc(=N)sn2Cc2ccccc2)cc1,24.2%
15,CCCCNC(=O)Cn1c(SCc2cccc(Cl)c2)nc2ccncc21,12.3%
16,CCN(CC)CCCNC(=O)c1c(O)c2cc(F)cc3c2n(c1=O)C(C)CC3 (stereo unspecified),31%
17,COc1cc(Cl)c(C)cc1NC(=O)CSc1nnc(-c2ccco2)n1CC(C)C,6.88%
18,Cc1cccc(/C=N/NC(=O)CNc2cccc3ccccc23)n1,-9.25%
19,Cc1nn(C(C)CC(=O)O)c(C)c1C (stereo unspecified),7.78%
20,Cc1n[nH]c(C)c1S(=O)(=O)N1CCCC(C(=O)NCC2COc3ccccc3O2)C1 (stereo unspecified),1.3%
21,COC(=O)C(C)N=Cc1ccccc1 (stereo unspecified),-3.67%
22,Cc1ccc(Nc2c(-c3ccc(C)s3)nc3ccccn23)cc1,1.31%

row,Compound,activity change
1,COc1ccc(Cn2c(=O)[nH]c3cc(C(=O)N4CCN(C(=O)c5ccco5)CC4)ccc3c2=O)cc1,-2.35%
2,O=C(Nc1ncc([N+](=O)[O-])s1)C1COc2ccccc2O1 (stereo unspecified),-95.9% (active)
3,O=C(Nc1cccc([N+](=O)[O-])c1)c1ccc2c(c1)OCO2,7.08%
4,CCCCCCC1(C)NC(c2ccc3c(c2)OCO3)=CC(c2ccccc2O)N1 (stereo unspecified),-22.5%
5,CC(=O)Nc1ccc(S(=O)(=O)N2N=NC3C2C2CC4C3(CN(C(=O)OC(C)(C)C)S4(=O)=O)O2)cc1 (stereo unspecified),-7.9%
6,COC(=O)c1ccc(NC(=O)CN(c2ccc(C)cc2)S(=O)(=O)c2c(C)n[nH]c2C)cc1,12.5%
7,COc1ccc(S(=O)(=O)Nc2cccc3cccnc23)c(N)c1,-6.45%
8,Cc1ccc(C(=O)N2CCN(C3CCCCC3)CC2)s1,2.7%
9,CCCNC(=O)c1onc(CSc2ccc(F)cc2)c1C(=O)NC(C)C,23.4%
10,Cc1nn(CCOc2ccc(Br)cc2)c(C)c1[N+](=O)[O-],-11%
11,CS(=O)(=O)N(Cc1ccc(Cl)cc1)c1ccc(C(=O)NCCSCc2ccco2)cc1,4.68%
12,CCCN1CCC(=O)N(C(CSc2ccc(C)cc2)Cc2ccccc2)CC1 (stereo unspecified),13%
13,CCN(CC)c1nc(C#N)nc(OC)n1,-9.05%
14,O=C(/C=C/c1ccc([N+](=O)[O-])o1)NNC(=O)c1ccc(F)cc1,2.18%
15,c1ccc(Cn2nnc3c(N4CCCCC4)ncnc32)cc1,6.21%
16,COc1ccc(S(=O)(=O)N2CCOCC2)cc1NC(=O)Cc1c(F)cccc1Cl,0.481%
17,CCNC(=O)Nc1ccc(S(=O)(=O)Nc2cnc(C)nc2C)cc1,-28.2%
18,CC(Nc1nc(N2CCCC2)nc2ccccc12)c1ccccc1 (stereo unspecified),3.32%
19,Cc1cc(C(=O)N/N=C/c2cc([N+](=O)[O-])cc(C)c2O)n[nH]1,-15.8%
20,O=C(NCC1CC1)C1(C(F)(F)F)C/C(=C\CCO)CCCO1 (stereo unspecified),-14.8%
21,NS(=O)(=O)c1ccc(NC(=O)CSc2nnc3c(n2)[nH]c2ccccc23)cc1,-21.1%
22,O=C(c1ccco1)N(Cc1cccs1)c1ccc(O)cc1,-7.42%

row,Compound,activity change
1,N/C(=N\OC(=O)Cc1ccccc1[N+](=O)[O-])c1ccc(Br)cc1,-8.48%
2,OC[C@@H]1O[C@H](n2cnc3c(SCc4ccccc4)ncnc32)[C@H](O)[C@H]1O,7.24%
3,O=C(NCc1ccccn1)[C@]1(C(F)(F)F)C[C@H](CCc2ccccc2)CCCO1,-0.242%
4,Cc1ccc(S(=O)(=O)N2CCN(C(=O)CSc3cc(C)ccc3C)CC2)c(C)c1,-9.03%
5,Cc1nnc(SC(C(=O)Nc2cc(Cl)cc(Cl)c2)c2ccccc2)[nH]c1=O (stereo unspecified),24.1%
6,Oc1ccc(Cl)cc1C1C=C(c2ccc3c(c2)OCO3)NC(c2ccc(F)c(Br)c2)N1 (stereo unspecified),-24.8%
7,c1ccc(-n2ncc(-c3nn[nH]n3)n2)cc1,-10.6%
8,COc1ccc(S(=O)(=O)N2CCN(CC(=O)N3c4ccccc4CC3C)CC2)cc1OC (stereo unspecified),-6.14%
9,O=S(=O)(Nc1cccc2cccnc12)c1cccc2cccnc12,-17.9%
10,COC(=O)CSc1nnc(NC(=O)CCc2ccccc2)s1,-28.2%
11,C/C(CC(=O)Nc1ccc(C)cc1C)=N\NC(=O)C(C)C,-14.4%
12,[O-][n+]1ccc(OCc2ccccc2)cc1,23.2%
13,COC(=O)CCc1ccccc1S(=O)(=O)N(CCC(=O)OC)Cc1ccccc1,9.42%
14,COc1ccc(CN(Cc2ccccc2)C(=O)c2ccc(O)cc2)cc1COc1ccc(NC(C)=O)cc1,41.3%
15,COc1ccc(Br)cc1C1C2C=CCC(C)C2C(=O)N1Cc1ccccc1 (stereo unspecified),20%
16,CN(c1ccc2nc3ccccc3c(=O)n2n1)C1CCCCC1,-82.4% (active)
17,O=C(NCCc1ccco1)c1ccc(OCc2cn3ccccc3n2)cc1,-6.02%
18,C=CCNC(=O)c1ccc2nc(-c3ccco3)c(-c3ccco3)nc2c1,-26.3%
19,O=c1onc(-c2c(F)cccc2F)n1-c1ccccc1Cl,-18.5%
20,CCOc1ccc(NC(=O)CN(C)C(=O)Cn2c(=O)cnc3ccccc32)cc1OCC,3.18%
21,Cc1ncc([N+](=O)[O-])n1CCOC(=O)c1ccc(Br)cc1,-80.4% (active)
22,O=C(c1ccc2nc(N3CCOCC3)sc2c1)N1CCN(c2ccc(Cl)cc2)CC1,-10.4%

row,Compound,activity change
1,O=C(c1ccc(N2CCOCC2)c([N+](=O)[O-])c1)N1CCN(c2ccccc2F)CC1,8.07%
2,COc1ccc(CCn2c3c(c(=O)[nH]c2=S)CN(C(C)C)CN3)cc1OC,-2.67%
3,CCOc1ccc(S(=O)(=O)N2CCN=C2Cc2ccccc2)cc1C,-28.6%
4,CC(C)c1cc(C(=O)N/N=C/C(Br)=C/c2ccccc2)n[nH]1,15.8%
5,COc1cccc(/C=N\Nc2nncc(-c3ccccc3)n2)c1,5.7%
6,CCN(CC)C(=O)COc1coc(CN2CCN(Cc3ccccc3)CC2)cc1=O,-13.6%
7,COc1ccc(-n2cnc3cc(NCc4ccco4)ccc32)cc1,-16.4%
8,O=C(O)C1CC=CC2CCN(C3CCCCC3)C(=O)C21 (stereo unspecified),-16.4%
9,CCN(CC)S(=O)(=O)c1ccc(N2CCOCC2)c(NC(=O)c2ccc(=O)n(C)n2)c1,-7.96%
10,O=C(Nc1ccc(Br)cn1)c1ccc([N+](=O)[O-])o1,-87.6% (active)
11,CC(C)C(=O)N1c2ccccc2NC2=C(C(=O)CCC2)C1c1ccc(N(C)C)cc1 (stereo unspecified),1.62%
12,O=C1C2C(c3ccccc3)CC=CC2C(c2ccoc2)N1Cc1ccccc1 (stereo unspecified),-9.66%
13,O=c1c([N+](=O)[O-])cccn1Cc1ccc(F)cc1Cl,-94.3% (active)
14,C/[N+]([O-])=C\c1ccc([N+](=O)[O-])o1,-92.7% (active)
15,CN(C)Cc1cn(-c2ccccc2)nc1-c1ccccc1,2.86%
16,CC/C(=C(/c1ccccc1)c1ccc(OCC[N+](C)(C)C)cc1)c1ccccc1,8.29%
17,O=C(Cc1ccccc1)Nc1c(C(=O)N2CCCCCC2)cnn1-c1ccccc1,7.39%
18,O=[N+]([O-])c1ccc(C=NN=Cc2ccc([N+](=O)[O-])cc2)cc1,12.5%
19,COC(=O)[C@]1(C)N[C@H](c2ccc(-c3ccc(Cl)c(Cl)c3)cc2)[C@@H]2C(=O)N(C)C(=O)[C@@H]21,-3.14%
20,O=[N+]([O-])c1ccc(C=Nc2ccc(Cl)cc2Cl)s1,12%
